In PubChem BioAssay (NCI):
The panel holds about 79,000 compounds, 15% with a hit somewhere; the sample as a whole holds those more often. Values without a mark were called inactive. Calls of active or inactive are those of the source. Cut-off read from the data, not from the text of the source: active = growth inhibition above about 70%; inactive = the rest.

Tests used:
[1] = NCI Yeast Anticancer Drug Screen. Data for the rad50 strain (AID 155);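 note: 0% = growth of vehicle-only cultures of the same strain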; details: S. cerevisiae rad50 strain growth inhibition; at 50.0 µM; active compounds read high
Method in brief: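 Readout: growth inhibition relative to vehicle-treated cultures. Compound exposure was carried out in a genetically defined yeast strain deficient in DNA damage repair.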

[2] = NCI Yeast Anticancer Drug Screen. Data for the mec2-1 strain (AID 157); details: S. cerevisiae mec2-1 strain, at 50.0 µM, active compounds read high
Method in brief: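 Mutant yeast (mec2-1) grown with compound; growth inhibition relative to vehicle control reported.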

[3] = NCI Yeast Anticancer Drug Screen. Data for the sgs1 mgt1 strain (AID 161);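 note: 0% = growth of cultures given vehicle only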; details: S. cerevisiae sgs1 mgt1 strain, at 50.0 µM, active compounds read high
Method in brief: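 Yeast cells carrying a defined DNA-repair defect were exposed to test compounds. Growth inhibition was measured relative to vehicle-treated controls.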

[4] = NCI Yeast Anticancer Drug Screen. Data for the cln2 rad14 strain (AID 165);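 note: 0% = growth equal to vehicle treated cultures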; details: S. cerevisiae cln2 rad14 strain, at 50.0 µM, active compounds read high
Method in brief: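 Readout is yeast growth inhibition versus vehicle-treated controls, using a strain with cln2 and rad14 alterations exposed to compound.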

[5] = NCI Yeast Anticancer Drug Screen. Data for the bub3 strain (AID 167); details: S. cerevisiae bub3 mutant strain, at 50.0 µM, active compounds read high
Method in brief: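 Readout: yeast growth inhibition, expressed relative to vehicle-only wells. The test organism is a mutant strain from a panel with lesions in DNA repair or checkpoint genes.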

[6] = NCI Yeast Anticancer Drug Screen. Data for the mlh1 rad18 strain (AID 175); details: S. cerevisiae mlh1 rad18 strain growth inhibition; at 50.0 µM; active compounds read high
Method in brief: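 Genetically defined yeast (DNA repair-deficient) exposed to compounds; growth inhibition determined relative to vehicle.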

SMILES | growth inhibition [1] [%] | growth inhibition [2] | growth inhibition [3] [%] | growth inhibition [4] [%] | growth inhibition [5] | growth inhibition [6]
O=C1CC2[C@@H](N3CCCC3)CCC(N1Cc1ccccc1)C2(O)O (some centres not stated) | -6.75 | -38% | 1.2 | -4.05 | -19.8% | 3.25%
CN(C)c1ccc(/C=C\C(O)c2ccccc2)cc1 (configuration not stated) | 22.7 | 11.3% | 32.2 | 7.6 | 2.55% | 42%
CNC(=O)Nc1ccc(C(=O)O)cc1 | 9.2 | 4.35% | 5.35 | -38.1 | 9.8% | 5.2%
COC(=O)/C=C1\SC(OC)(N(C)c2ccccc2)N(C)C1=O (configuration not stated) | -25.6 | 9.6% | 22.7 | -10.4 | -0.8% | 19.1%
COc1ccc(OC)c(NC(=O)Sc2c(Cl)c(Cl)nc(Cl)c2Cl)c1 | 18.4 | 13.2% | 16.2 | -8.9 | -0.05% | -10.2%
CC(=S)N=Cc1c(N)[nH]n(-c2ccccc2)c1=O | -40.5 | -12.8% | -24.6 | -0.3 | -20.1% | -24.5%
COC(=O)CNC(=O)C(Cc1ccccc1)NC(=O)OCc1ccccc1 (configuration not stated) | -4.95 | -3.75% | -1.55 | 1.9 | 15.8% | -3.3%
CC1=CC(C)S(=O)(=O)C1 (configuration not stated) | -38.4 | -46.2% | -89.1 | -5.7 | -57.8% | -16.7%
COC(=O)C1(C)C=CC(=O)C2(C)C1C(O)C1OC3CC(c4ccoc4)C(C)=C3C1(C)C2CC(=O)O (configuration not stated) | 19.9 | -7% | 20.1 | 12.4 | 10.8% | -21.3%
COc1ccc2cc(C(=O)CCC(=O)O)ccc2c1 | 2.7 | -35% | -16.4 | -21.3 | -38.5% | 0.25%
CC(=O)OCC1OC(n2ncnc2CBr)C(OC(C)=O)C(OC(C)=O)C1OC(C)=O (configuration not stated) | 30 | -3.4% | 12.4 | 8.45 | -4.8% | 10.6%
CNC(=O)N(C)COC | -2.65 | -10.9% | 2.55 | -0.7 | -40.8% | -5.1%
Cc1cc(C)c(C(=O)c2ccccc2C(=O)O)c(C)c1 | 0.05 | 11.1% | 3.05 | -89 | 24.5% | -12%
O=[N+]([O-])c1ccc(/C(CBr)=N/N2CCCCCC2)cc1 | -1.05 | -16.9% | -19.7 | 7.9 | -15.8% | -4.55%
COc1ccc(OC)c(C(=O)CCCCCCCCC(=O)c2cc(OC)ccc2OC)c1 | 27.2 | 8% | 3.85 | 25.4 | -3.95% | 7.25%
C/C(=N\NC(N)=O)c1sc(-c2nc(C)c(/C(C)=N/NC(N)=O)s2)nc1C | 32.8 | 22.8% | 20.9 | 43.3 | -16.1% | 27.5%
CC1OC(c2cccc([N+](=O)[O-])c2)OCC1(C)C (configuration not stated) | -14.7 | -19.4% | -4.9 | -32.6 | 15.1% | -16.6%
C(=Nc1cccc2ccccc12)Nc1cccc2ccccc12 | -10.9 | -38.7% | -5.8 | -6.7 | -48.8% | 1.25%
CCCCCCCCC(Br)C(Br)CCCCCCCC(=O)NCCCOC (configuration not stated) | -2.45 | -13.5% | 1.95 | -33.1 | 1.95% | 18.3%
NC(CSCCSCCSCC(N)C(=O)O)C(=O)O (configuration not stated) | -4.45 | 0.1% | 11.2 | -9.05 | -38.4% | -4.5%
Cc1cc[n+](Cc2ccccc2Cl)c(C)c1 | 19 | 2.25% | 14 | -4.15 | 2.05% | 4.9%

SMILES | growth inhibition [1] [%] | growth inhibition [2] | growth inhibition [3] [%] | growth inhibition [4] [%] | growth inhibition [5] | growth inhibition [6]
COc1cc2oc3cc(OC)c(OC)c(CC=C(C)C)c3c(=O)c2c(O)c1CC=C(C)C | -1.45 | -30.6% | 0.15 | 5.8 | -30.6% | 21.2%
C/C(CC(C)(C)C)=N/NS(=O)(=O)c1ccc(C)cc1 | 7.7 | -1.6% | 9.8 | 1.75 | 5.45% | 12.7%
CCN(CC)c1ccc(/C=N/NC(=O)NN)cc1 | 4.35 | -20.9% | -15.4 | -13.1 | -7.95% | -5.3%
CC(/C=C/c1ccccc1)=N\NC(=S)N/N=C(C)/C=C/c1ccccc1 | 10.5 | 37.6% | 21.5 | 9.3 | 49.5% | 11.1%
c1csc(-c2nc3sc(-c4cccs4)nc3s2)c1 | 3.4 | -9.75% | 1.9 | -18.8 | -16.6% | -2.4%
O=C1c2ccccc2CCC12OC2c1ccccn1 (configuration not stated) | 67.8 | 78.5% (active) | 55 | -6 | 89.9% (active) | 84.2% (active)
CN=Cc1c(O)ccc2ccccc12.[Cu+2] | 15.3 | 7.6% | 1.7 | 6.45 | -32.9% | 52.9%
O=C(Nc1ccccc1)OC1C=CC2CCC1C2 (configuration not stated) | 7.75 | 3.35% | 38.6 | 12.8 | 17.8% | 58.3%
CCc1sc(N)nc1-c1ccccc1 | -3.15 | -23.9% | 7.05 | -1.65 | 4% | -8.75%
O=C1c2ccccc2S[C@@H](O)[C@@H]2CCCN12 | -31.9 | -13.7% | -64.7 | -13.7 | -41.8% | -41.7%
Cc1ccc(O)c(C=O)c1 | -31.1 | -42.1% | -7.65 | 11.7 | -25.7% | -6.8%
CCOC(=O)C(C)(C)Oc1ccc2c(C)c(-c3ccc(Cl)cc3)c(=O)oc2c1 | -1.7 | -26.4% | -1.25 | -41.2 | -47.6% | -10.9%
CCCCC(O)C(C)(C)C (configuration not stated) | 1.5 | -8.65% | 3.55 | 6.55 | 9.65% | 7.2%
CC(=O)OC1=C(C)C2=C3OC(=O)C(C)=C3CC[C@@]2(C)CC1 | 3.7 | 1.2% | 6.85 | 19.4 | 25% | 6.95%
NS(=O)(=O)c1ccc(NC2(C(=O)O)CCCC2)cc1 | -18.4 | -9.3% | -0.9 | -9.4 | -38.5% | -21.5%
CC(C)C(=O)OCCCc1ccccc1 | 11.7 | -5.3% | 1.8 | 7.45 | 21.5% | 12.8%
CN(C)C=Nc1c2c(nc3ccccc13)CCCC2 | -35.4 | -16.4% | -8.8 | 7.4 | 18.9% | 18.4%
CC(O)C(C)(C)O (configuration not stated) | 12.3 | -8.85% | 15.6 | -13.4 | 16.1% | 4.15%
C#CCN(CC#C)C(=O)C(=O)c1c[nH]c2ccc(OC)cc12 | 41.2 | 0.9% | 56.8 | 44.5 | 52.4% | 51%
CS(=O)(=O)OC1CCCS(=O)(=O)c2ccccc21 (configuration not stated) | -12.9 | -12.8% | 3.65 | -46.9 | -1% | -6.45%
O=C(/C=C\c1ccccc1)c1ccc(-c2cccc(-c3ccccc3)c2)cc1 | -8.55 | 7.95% | 7.5 | -17.4 | -3.15% | -11.1%
